Here are results for 72 compounds from ChEMBL document CHEMBL3988442, “University of Dundee, Small-Polar-MMV Screening Library” (2021).

The whole screen tested about 48,000 compounds, of which about 13,000 (27%) showed an effect of 50% or more. Some of the results follow.

In the experiment the test system is Wolbachia pipientis. Kind of experiment: Anti-Wolbachia Cell-Based Screen. As to conditions: 5 µM. The class given is functional. Details: scale not given: in the data most compounds retested in dose-response had high values.
As for `COC(=O)C1CCCN1C(=O)c1ccc(Br)cc1F` (configuration not stated), the “Percent Effect” value is 19.55%. Under `CC(C)C(C)(C#N)NC(=O)Cn1nnc(-c2cc3ccccc3o2)n1` (configuration not stated) stands -0.9006%.

Regarding `Cc1nc(C)n(C2CCCN(C(=O)COc3cccc(C#N)c3)C2)n1` (configuration not stated), the “Percent Effect” value was determined as 83.98%. Under `N#Cc1ccc(OC2CCN(C(=O)c3ccccc3Cl)CC2)nc1` stands -3.988%; under `Cc1ccc(Cl)c(NC(=O)NC2(C)CCOC2)c1` (configuration not stated), -14.51%; under `COc1ccccc1OCc1cc(C(=O)N2CCC(NC(C)=O)C2)n[nH]1` (configuration not stated), -14.62%. Under `Cc1cnc(Cn2cc(-c3cccc(C(C)N(C)C)c3)nn2)cn1` (configuration not stated) stands -24.3%; under `COCc1cccc(NC(C(N)=O)c2ccc(Br)cc2)c1` (configuration not stated), 31.5%. `Cc1csc(CN(CC2CCCO2)C(=O)c2occc2C)n1` (configuration not stated): the “Percent Effect” value is -7.004%.

Turning to `Cc1n[nH]c(C)c1-c1nccnc1CC1CCCN(C)C1` (configuration not stated), the “Percent Effect” value is reported as 113%.

As to `O=S(=O)(Nc1ncccc1F)c1cc(Cl)cc2c1OCC2`, the “Percent Effect” value is given as -5.525%.

`O=C(C1CC1)N1CCc2[nH]cnc2C12CCN(C1CCOCC1)CC2`: the “Percent Effect” value is -3.543%. Under `CC(=O)Nc1c(C)noc1/C=C\c1ccc(S(=O)(=O)NC2CC2)cc1` stands 127.5%; under `COC(=O)c1cccc(C(=O)N2CCN(c3ccccc3F)CC2)n1`, 5.907%. Under `N#Cc1cccc(N2CCCC3(CCC(=O)N(C4CCCC4)C3)C2)n1` (configuration not stated) stands 106.1%. With `Cc1ccc(NS(=O)(=O)c2ccc(C#N)cc2)c(CN(C)C)c1` the figure was 3.683%; with `COCCN1CCO[C@@H]2CN(C(=O)NCc3cccnc3)CC[C@@H]2C1.O=C(O)C(F)(F)F.O=C(O)C(F)(F)F`, -7.719%.

For the compound `CN(Cc1cc(C2CC2)[nH]n1)C(=O)c1cnn2ccn(C)c12`, the “Percent Effect” value is listed as 92.15%. With `O=C(Cc1ccco1)N1C[C@@H]2COC[C@]2(COCC2CCOCC2)C1` the figure was -6.133%; with `CCCNC(=O)C(C)Oc1ccc(F)cc1` (configuration not stated), -16.03%; with `COc1ccccc1OCCCN(C)c1cc(C)nc(N)n1`, -7.239%.

Consider `O=C(CC1CCCCC1)N1CCC(O)(C(F)(F)F)C1` (configuration not stated), for which the “Percent Effect” value is on record as -0.05196%. With `O=C(c1ccc(Br)o1)N1CCCC(n2cncn2)C1` (configuration not stated) the figure was 3.935%; with `O=C(O)C(F)(F)F.O=C(O)C(F)(F)F.O=C(c1ccncc1)N1CCCC2(CCN(c3cccnc3)C2=O)C1` (configuration not stated), -3.414%. With `O=C(Nc1cccnc1)[C@H]1CO[C@H]2CCN(c3ncc(F)cn3)C[C@H]2C1.O=C(O)C(F)(F)F.O=C(O)C(F)(F)F` the figure was -5.908%; with `CC(C)(C)C(=O)NCCC(=O)N1CCC(Nc2cccnn2)CC1`, 101.9%. For `O=C(c1ccc(C2CCCN2)s1)N1CCN(C(=O)N2CCOCC2)CC1` (configuration not stated), the “Percent Effect” value turned out to be 14.1%. Consider `O=C(CCc1ccccc1)NCC1CCN(Cc2cccs2)CC1`, for which the “Percent Effect” value was determined as 102.9%. Under `COc1ccc(OC)c(C2CCN(C(=O)C3CCS(=O)(=O)CC3)C2)c1` (configuration not stated) stands -1.419%. Under `Cn1cc(C(=O)CC2CCCN2C(=O)c2c[nH]c3ccccc23)cn1` (configuration not stated) stands 107.8%; under `Cc1cc(C)c(CNC(=O)NCc2nnc3n2CCCCC3)c(=O)[nH]1`, -9.467%; under `CC(C)(C)OC(=O)Cn1cccc(S(=O)(=O)N2CCCC2)c1=O`, 1.983%.

For `COc1ccccc1OC1(C(=O)O)CCN(c2ncccc2F)CC1`, the “Percent Effect” value is on record as -11.09%. Regarding `CCOCCCn1c(NC(=O)c2cnc(C)s2)nc2ccccc21`, the “Percent Effect” value is 27.94%.

Consider `Cc1cccc(C(=O)NCc2ccc(CS(N)(=O)=O)cc2)n1`, for which the “Percent Effect” value is 93.95%. With `OCCN1CCN(Cc2cnc3c(-c4ccccc4)cnn3c2)CC1` the figure was -3.434%; with `O=C(c1ccccc1)N1CCCC(Nc2ccc(F)cc2)C1` (configuration not stated), -11.95%; with `COCCOc1ccc(NC(=O)N2CCOC(C(N)=O)C2)cc1F` (configuration not stated), 100.1%. With `Cc1cc2nc(CO[C@H]3CN(C4CCCCC4)C[C@H]3F)[nH]c2cc1C` the figure was 9.281%; with `CC(C)c1csc(C2CCCN(C(=O)c3ccc(=O)n(C)n3)C2)n1` (configuration not stated), -15.66%.

As for `O=C(NC[C@H]1OC[C@@H](NCc2ccccc2F)[C@@H]1O)Nc1ccccc1`, the “Percent Effect” value is reported as -9.055%. With `N#CCCN(CC1CCOC1)Cn1ccc(-c2ccccc2)n1` (configuration not stated) the figure was -2.845%; with `Cc1nn(C)c(C)c1C1COCCN1C(=O)c1ccccc1` (configuration not stated), -4.407%; with `COCC(=O)N(C)Cc1nc(N2CCCC2)ncc1-c1ccncc1.Cl`, 87.58%. With `COc1ccc(CN2CCn3cc(Cn4cccn4)nc3C2)cc1.O=C(O)C(F)(F)F` the figure was -6.787%. With `COc1ccc(OCc2noc(CN(C)C3CCS(=O)(=O)C3)n2)cc1` (configuration not stated) the figure was -8.185%; with `CC(C)CN1C[C@@H]2CN(C(=O)c3cccn3C)C[C@@H]2C1=O`, -8.322%; with `COc1ccc(OC)c(NC(=O)NCC(O)c2ccc(F)c(F)c2)c1` (configuration not stated), 19.22%. As for `Cc1ccc(-c2noc([C@@H]3C[C@H](NC(=O)CC(C)(C)C)CN3C)n2)cc1`, the “Percent Effect” value stood at -9.06%. Regarding `Cc1cnc(CN(C)C2CCN(Cc3nc4ccccc4n3C)C2)o1` (configuration not stated), the “Percent Effect” value was determined as 4.653%. With `CNc1cc(N2CCCC2CNCc2c[nH]nc2C(C)(C)C)ncn1` (configuration not stated) the figure was 0.4855%; with `CC(C)S(=O)(=O)C(C)C(=O)NCc1cccc(N2CCCCC2=O)c1` (configuration not stated), 12.9%; with `CC(NCCc1nccn1Cc1ccccc1)c1ccsc1` (configuration not stated), 1.494%. Under `Cc1ccc2[nH]c(CO[C@H]3CN(C(=O)C4CC4)C[C@H]3F)nc2c1` stands -10.96%; under `CCn1cc(S(=O)(=O)N2CCCCCC2c2cc(C)on2)cn1` (configuration not stated), 92.08%. Under `O=C(Cc1cccc(F)c1)NCCCNC(=O)c1cccc(O)c1` stands 95%; under `Cc1nn(C)c2nc(-c3ccccn3)nc(NC[C@@H]3CCCO3)c12`, -8.15%. On to `CN1C(=O)CCc2cc(NC(=O)C3CC3)ccc21`, for which the “Percent Effect” value was -10.85%. With `Cn1c(C(=O)N2CCc3[nH]cnc3C2C(=O)O)ccc1-c1ccccc1` (configuration not stated) the figure was 10.75%; with `COc1c(C)cnc(CN2CCC(N(C)C(C)C(N)=O)CC2)c1C` (configuration not stated), -8.935%; with `Cc1nc(N2CCOCC2)nc(C)c1NC(=O)c1ccco1`, 3.58%. As to `Cc1csc(CNc2nc3c(s2)c(C)nn3C)n1`, the “Percent Effect” value is given as -2.391%. Turning to `c1ccc(OCCNc2ncnc3sc4c(c23)CCNC4)cc1`, the “Percent Effect” value was 38.96%. As for `O=c1c2c(ncn1CCCO)nc1n2CCC1`, the “Percent Effect” value is on record as -24.45%. With `CCNC(=O)NC1CN(Cc2ccncc2Cl)C[C@@H]1OC` (some centres not stated) the figure was -18.14%; with `c1cc2n(n1)CC(CNCc1ccc(OCC3CC3)nc1)CN2` (configuration not stated), 1.128%; with `O=C(NCC1CCCOC1)c1ccc(-c2ccccc2)[nH]c1=O` (configuration not stated), 111.2%. Turning to `O=C(NCc1ccccc1CN1CCCC1)Nc1cccnc1`, the “Percent Effect” value is 1.889%. Under `COCCOc1ccc(NC(=O)C2CCC2)cn1` stands -0.09217%; under `Cc1ccc(NC(=O)Cn2cc(I)cn2)cc1`, 92.57%; under `CC(=O)c1cccc(OCCCC(=O)N(C)Cc2cnn(C)c2)c1`, -7.913%. With `CC(=O)Nc1nc(C(=O)N2CCCCC2Cn2cccn2)cs1` (configuration not stated) the figure was 109.7%.
